Results taken from PubChem BioAssay AID2401 (Southern Research Specialized Biocontainment Screening …, 2010).
The campaign covered roughly 2,200 compounds. About 530 (24%) were called active. Only a sample is shown. Measured potencies and affinities stand elsewhere. Unmarked numbers belong to inactive results.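 The calls were made as follows: active = inhibition above a set limit at one or more concentrations of the dose series; inactive = inhibition under that limit at every dose.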

Assay: nmpC-GFP reporter counter-screen in S. Typhimurium, dose response, counter-screen for PhoP regulon inhibitor project, Salmonella Typhimurium, GFP fluorescence (AID 2401);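 also: S. typhimurium with Mg-insensitive nmpC-GFP reporter grown at 10 µM Mg2+; drop in reporter fluorescence reflects general culture growth inhibition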
Conditions: 4 h; series mostly up to 150 µM; inhibition: at the top concentration

Row | Structure (SMILES) | inhibition
1 | O=C(NCc1cccs1)Nc1cccs1 | -33.1%
2 | CSc1nnc2c3c4c(sc3nc(-n3nc(C)cc3C)n12)COC(C)(C)C4 | -11.8%
3 | CC(C)Cn1cnc2sc3c(c2c1=N)CCCC3 | -4.26%
4 | Cn1c(NCc2cc(Br)ccc2O)nc2ccccc21 | -21.2%
5 | COc1cc(/C=C2/SC(=S)N(CC(=O)Nc3cccnc3)C2=O)cc(OC)c1OC | -45.8%
6 | CC1Cc2ccccc2N1C(=O)COC(=O)c1ccc(S(=O)(=O)N(C)C)cc1 (centres undefined) | -26.3%
7 | O=C(NC1CCCCC1)C(c1ccncc1)N(CC1CCCO1)C(=O)C(F)(F)F (centres undefined) | 3.65%
8 | CCn1nnc(-c2ccccc2NC(=O)c2ccc(-n3cnnn3)cc2)n1 | -6.44%
9 | Clc1ccc(OCCCn2ccnc2)c(Br)c1 | 16.8%
10 | CCCCNCCCOc1cccc(Cl)c1Cl | 16.4%
11 | CC(C)NCCCOc1ccc(Cl)cc1Br | 10.7%
12 | O=C(COc1ccc(Br)cc1Cl)NC(=O)NCc1ccccc1 | -5.96%
13 | Clc1cc(Br)ccc1OCCn1ccnc1 | 11.8%
14 | c1ccc(COc2ccccc2CNCc2cccnc2)cc1 | -26%
15 | CCN(Cc1ccccc1)C(=O)CN1C(=S)NC(C)(C)CC1C (centres undefined) | -9.86%
16 | CCOC(=O)Nc1ccc(C)cc1C | -17.9%
17 | COC(=O)c1[nH]c2ccc(C)cc2c1NC(=O)Nc1ccc(OC)cc1 | -17.9%

Row | Structure (SMILES) | inhibition
18 | O=C(/C=C/c1cccs1)N1CCN(Cc2ccc3c(c2)OCO3)CC1 | -15.1%
19 | O=C(Nc1cccc2ccccc12)c1ccc(Cn2cc(Cl)cn2)cc1 | 0.25%
20 | NC(=O)c1cnn(Cc2ccc(Cl)cc2)c1N | -17.2%
21 | CN(C)c1ccnc(Oc2ccc(F)cc2)c1C#N | -16.6%
22 | COc1ccc(CN=C2Nc3ccccc3CS2)cc1 | -0.21%
23 | Cc1cc(=O)[nH]c(N/N=C/c2c[nH]c3ccccc23)n1 | -27.2%
24 | CCCCn1c(/N=C/c2c[nH]c3ccccc23)nc2ccccc21 | 19.1%
25 | Fc1ccc(-c2n[nH]c(=S)n2/N=C/c2c[nH]c3ccccc23)cc1 | 12.6%
26 | O=C(N/N=C/c1cn(-c2ccccc2)nc1-c1ccc(F)cc1)c1ccc2c(c1)OCO2 | 24.5%
27 | Cc1c(NS(=O)(=O)c2ccccc2)c(=O)n(-c2ccccc2)n1C | -18.6%
28 | Cc1ccc2nc(SCC(=O)NCc3ccco3)[nH]c2c1 | 0.53%
29 | Cc1cccc(Nc2nnc(SCC(=O)NC3CCCc4ccccc43)s2)c1 (centres undefined) | -3.06%
30 | Nc1cc(Br)c(N)c(Br)c1 | -3.53%
31 | CC(=O)Nc1c(O)nc(SCC(=O)N2CCN(c3ccc(F)cc3)CC2)[nH]c1=O | -33.4%
32 | CCOC(=O)CNS(=O)(=O)c1c(C)noc1C | -21.7%
33 | CC1=C(C(=O)Nc2cccnc2)C(c2ccccn2)n2nnnc2N1 (centres undefined) | -1.7%
34 | Cc1ccc(-n2nnnc2SCC(=O)Nc2ncc(Cc3ccccc3Cl)s2)cc1 | -23.2%
